Compound activity (PubChem)
PABP FP inh: blocks human PABP binding to poly(A) RNA. calls only at 35 µM. fluorescence polarization. 290,000 tested, 1% active. AID 2014. P11940;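 further: calls also rest on retests at 20 µM and on dose response follow-up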
A3A deaminase: blocks human APOBEC3A ssDNA deamination; inhibition, % at 20 µM; recombinant A3A, FAM/TAMRA ssDNA deamination fluorescence; AID 493011; P31941; 330,000 tested, 0.41% active;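 active means at least 40% inhibition at 20 µM here, with at most 30% in a related deaminase screen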
A3G deaminase: blocks human APOBEC3G single-stranded DNA deamination. Q9HC16. recombinant A3G, ssDNA deamination FAM/TAMRA fluorescence. inhibition, % at 20 µM. 330,000 tested, 0.28% active;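 active means inhibition of at least 40% at 20 µM, with no more than 30% in the related APOBEC3A deaminase screen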
Target sequence (Q9HC16 whole entry, looked up): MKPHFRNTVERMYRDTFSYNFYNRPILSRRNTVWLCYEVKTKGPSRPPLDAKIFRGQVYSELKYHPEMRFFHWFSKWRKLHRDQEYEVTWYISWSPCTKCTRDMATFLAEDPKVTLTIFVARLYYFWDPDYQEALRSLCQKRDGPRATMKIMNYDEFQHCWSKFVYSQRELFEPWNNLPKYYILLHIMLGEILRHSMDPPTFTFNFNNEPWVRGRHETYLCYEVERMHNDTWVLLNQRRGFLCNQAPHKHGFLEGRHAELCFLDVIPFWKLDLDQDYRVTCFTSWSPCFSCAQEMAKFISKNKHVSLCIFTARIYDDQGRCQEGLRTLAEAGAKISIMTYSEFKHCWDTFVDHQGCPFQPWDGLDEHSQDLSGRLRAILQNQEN
eIF4H FP inh: inhibitors of RNA binding by human eIF4H | inhibition, % at 35 µM | Q15056 | AID 2012 | 290,000 tested, 0.94% active | eIF4H fluorescence polarization binding assay;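 further: calls also rest on retests at 20 µM and on dose response follow-up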
MLLE-PAM2 inh: blocks PAM2 peptide binding to the PABP1 MLLE domain. 360,000 tested, 0.36% active. GST-MLLE / FITC-PAM2 fluorescence polarization. inhibition, % at 20 µM; in the data active means inhibition above about 35%, passing the limit was not always enough
PHOSPHO1 block: blocks human PHOSPHO1 phosphatase activity; recombinant PHOSPHO1, absorbance phosphatase assay; 290,000 tested, 1.1% active; inhibition, % at 13.3 µM; Q8TCT1; AID 1565; in the data active means inhibition above about 60%
Numbers stand for hits; ! = not active in a repeat. Most compounds without a hit are left out; they make up all but 2.6% or so of the library. Unless noted, how the calls were made is not given here.

What do the screens show for `COc1ccc(CNC(=O)CN(Cc2ccc(Cl)cc2)C(=O)c2csnn2)cc1`?
PABP FP inh: inactive; A3A deaminase: inactive; A3G deaminase: inactive; eIF4H FP inh: inactive; MLLE-PAM2 inh: 36; PHOSPHO1 block: inactive

What do the screens show for `O/N=C\c1cccn1-c1nccs1`?
PABP FP inh: active; A3A deaminase: inactive; A3G deaminase: inactive; eIF4H FP inh: 10; MLLE-PAM2 inh: inactive; PHOSPHO1 block: inactive

What do the screens show for `Cc1ccc(NC(=O)CSc2nnc(-c3cccs3)n2Cc2ccco2)cc1`?
PABP FP inh: inactive; A3A deaminase: inactive; A3G deaminase: inactive; eIF4H FP inh: inactive; MLLE-PAM2 inh: inactive; PHOSPHO1 block: inactive

How did O=C(Cn1cc(C(F)(F)F)ccc1=O)NC1CCCC1 do in these assays?
A3A deaminase: inactive; A3G deaminase: inactive; MLLE-PAM2 inh: inactive

How did Cc1ccc(S(=O)(=O)C(C#N)c2nc3ccccc3nc2N2CCN(C)CC2)cc1 (stereo unspecified) do in these assays?
PABP FP inh: inactive; A3A deaminase: inactive; A3G deaminase: inactive; eIF4H FP inh: inconclusive; MLLE-PAM2 inh: inactive; PHOSPHO1 block: inactive

Results for CC(=O)Nc1ccc(C(=S)NCc2ccco2)cc1 ?
PABP FP inh: inactive; A3A deaminase: inactive; A3G deaminase: inactive; eIF4H FP inh: inactive; MLLE-PAM2 inh: inactive; PHOSPHO1 block: 94

How did CC(C)(C)OC(=O)C[C@H]1C/C=C\C[C@@H](CC(=O)N[C@H](CO)Cc2ccccc2)C(=O)NC[C@H](c2ccccc2)OC1=O do in these assays?
A3A deaminase: inactive; A3G deaminase: inactive; MLLE-PAM2 inh: inactive

What do the screens show for `COc1cc(/C=N/NC(=O)c2ccc3c(c2)OCCO3)cc(Cl)c1O`?
PABP FP inh: inactive; A3A deaminase: inactive; A3G deaminase: inactive; eIF4H FP inh: inactive; MLLE-PAM2 inh: inactive; PHOSPHO1 block: inactive

Results for COc1ccc(-c2cc3ccccc3n2CC(O)Cn2nc(C)cc2C)cc1 (stereo unspecified) ?
PABP FP inh: active; A3A deaminase: inactive; A3G deaminase: inactive; eIF4H FP inh: 77.7; MLLE-PAM2 inh: inactive; PHOSPHO1 block: inactive

What do the screens show for `O=C(c1ncn[nH]1)N1CCN(c2nc(-c3ccccc3)cs2)CC1`?
PABP FP inh: inactive; A3A deaminase: inactive; A3G deaminase: inactive; eIF4H FP inh: inactive; MLLE-PAM2 inh: inactive; PHOSPHO1 block: 99

What do the screens show for `Cn1c(=O)c2c(nc(SCC(=O)O)n2Cc2cc3c(cc2Cl)OCO3)n(C)c1=O`?
PABP FP inh: inactive; A3A deaminase: inactive; A3G deaminase: inactive; eIF4H FP inh: inactive; MLLE-PAM2 inh: inactive; PHOSPHO1 block: 64

How did CC(=O)c1coc2c1cc(O)c1ccccc12 do in these assays?
PABP FP inh: inactive; A3A deaminase: inactive; A3G deaminase: inactive; eIF4H FP inh: inactive; MLLE-PAM2 inh: inactive; PHOSPHO1 block: 64

Results for CC(C)c1ccc(O)c(NC(=S)NC(=O)c2ccc3c(c2)OCO3)c1 ?
PABP FP inh: inactive; A3A deaminase: inactive; A3G deaminase: inactive; eIF4H FP inh: inactive; MLLE-PAM2 inh: 46.8; PHOSPHO1 block: inactive

How did Cc1ncc([N+](=O)[O-])n1CC(C)O (stereo unspecified) do in these assays?
PABP FP inh: active!; A3A deaminase: inactive; A3G deaminase: inactive; eIF4H FP inh: inconclusive; MLLE-PAM2 inh: inactive; PHOSPHO1 block: inactive

What do the screens show for `COC(=O)C1=C(C)N(C)C(=O)/C1=C\c1ccco1`?
PABP FP inh: inactive; A3A deaminase: inactive; A3G deaminase: inactive; eIF4H FP inh: inactive; MLLE-PAM2 inh: inactive; PHOSPHO1 block: inactive

How did Cc1cc([N+](=O)[O-])nn1CC(=O)N/N=C/c1ccccc1F do in these assays?
PABP FP inh: active; A3A deaminase: inactive; A3G deaminase: inactive; eIF4H FP inh: 58.3; MLLE-PAM2 inh: inactive; PHOSPHO1 block: inactive

What do the screens show for `CC1(C(=O)NS(=O)(=O)c2ccc(F)cc2F)CCN1C(=O)c1ccccc1CCc1ccccc1` (stereo unspecified)?
MLLE-PAM2 inh: inactive

How did Cc1nc2sc(C(c3ccco3)N3CC(C)OC(C)C3)c(O)n2n1 (stereo unspecified) do in these assays?
PABP FP inh: inactive; A3A deaminase: inactive; A3G deaminase: inactive; eIF4H FP inh: inactive; MLLE-PAM2 inh: inactive; PHOSPHO1 block: 103

How did CNC(=S)SCCOc1ccc(C)cc1 do in these assays?
PABP FP inh: inactive; A3A deaminase: inactive; A3G deaminase: inactive; eIF4H FP inh: inactive; MLLE-PAM2 inh: inactive; PHOSPHO1 block: inactive

Results for COC(=O)[C@]1(CC(C)C)N[C@H](c2ccc(-c3ccc(Cl)c(Cl)c3)cc2)[C@@H]2C(=O)N(C)C(=O)[C@@H]21 ?
A3A deaminase: inactive; A3G deaminase: inactive; MLLE-PAM2 inh: inactive

What do the screens show for `Nc1cc(=O)[nH]c(SCC(=O)N2CCCC2)n1`?
A3A deaminase: inactive; A3G deaminase: inactive; MLLE-PAM2 inh: inactive

What do the screens show for `Cc1ccc(-c2nnn(CC(=O)NC3CCCc4ccccc43)n2)cc1` (stereo unspecified)?
PABP FP inh: inactive; A3A deaminase: inactive; A3G deaminase: inactive; eIF4H FP inh: inactive; MLLE-PAM2 inh: inactive; PHOSPHO1 block: 62.3

Results for O=C(N/N=C/c1ccncc1)c1cc2ccccc2cc1O ?
PABP FP inh: inactive; A3A deaminase: inactive; A3G deaminase: inactive; eIF4H FP inh: inactive; MLLE-PAM2 inh: inactive; PHOSPHO1 block: 61

What do the screens show for `Cc1ccc(S(=O)(=O)N2CCC(C(=O)NC3CC(C)(C)NC(C)(C)C3)CC2)cc1`?
PABP FP inh: inactive; A3A deaminase: inactive; A3G deaminase: inactive; eIF4H FP inh: inactive; MLLE-PAM2 inh: inactive; PHOSPHO1 block: inactive

What do the screens show for `CC1=NN(c2ccc(C(=O)O)cc2)C(=O)/C1=C/c1ccc(-c2ccccc2F)o1`?
PABP FP inh: inactive; A3A deaminase: inactive; A3G deaminase: inactive; eIF4H FP inh: inactive; MLLE-PAM2 inh: inactive; PHOSPHO1 block: inactive

Results for Cc1ccc(OCC(=O)Nc2nnc(S(=O)(=O)N3CCCCC3)s2)cc1 ?
PABP FP inh: active; A3A deaminase: inactive; A3G deaminase: inactive; eIF4H FP inh: 83; MLLE-PAM2 inh: inactive; PHOSPHO1 block: inactive

What do the screens show for `COc1ccccc1C(=O)NC(CCSC)C(=O)NC1CCCCCC1` (stereo unspecified)?
PABP FP inh: active; A3A deaminase: inactive; A3G deaminase: inactive; eIF4H FP inh: inactive; MLLE-PAM2 inh: inactive; PHOSPHO1 block: inactive

Results for CCN(CC)c1ccc(NC(=O)COc2ccc(C)cc2)cc1 ?
PABP FP inh: inactive; A3A deaminase: inactive; A3G deaminase: inactive; eIF4H FP inh: inactive; MLLE-PAM2 inh: inactive; PHOSPHO1 block: 81.4

Results for Cc1ccc(NC(=S)C2=C(O)c3ccccc3N(C)S2(=O)=O)cc1 ?
PABP FP inh: inactive; A3A deaminase: inactive; A3G deaminase: inactive; eIF4H FP inh: inactive; MLLE-PAM2 inh: 40; PHOSPHO1 block: inactive

What do the screens show for `O=C(CSc1nc2ccccc2n1CCc1ccccc1)c1ccc(O)c(O)c1`?
PABP FP inh: active; eIF4H FP inh: 90; MLLE-PAM2 inh: inactive; PHOSPHO1 block: inactive
